Results from PubChem BioAssay (NCI).
About 79,000 compounds went through this panel and 15% of them were active in at least one assay; those are over-represented in the sample as a whole. Activity calls are given as the source filed them. No stated cut-off is given here; in the data, active means growth inhibition above about 70%; inactive means the rest. Where a SMILES comes first, the peptide text is derived from it. [ ]: non-standard residue; d: D form. The star is where a group is joined. Cbz = O=C(OCc1ccccc1)*; Nva = CCC[CH](N)C(=O)O

assay: NCI Yeast Anticancer Drug Screen. Data for the rad50 strain (AID 155);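 further: 0% = growth of vehicle-only cultures of the same strain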; conditions: S. cerevisiae rad50 strain growth inhibition; at 50.0 µM; hits give high values
Procedure, shortened: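 DNA repair mutant yeast, compound exposure, growth read-out; inhibition is taken relative to vehicle.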

Structure (SMILES) | growth inhibition
CCCCCCCCCOc1ccc2ccccc2c1 | -16.9% (inactive)
CCCC(NC(=O)OCc1ccccc1)C(=O)NC(C(=O)O)C(C)CC (stereo not given) (Cbz-[Nva]-Ile-OH; configuration not given here) | 26.3% (inactive)
Cc1ccccc1N1C(=O)[N+]2(CCCCC2)N=C1[O-] | -11.1% (inactive)
CCC([NH-])(CC)C[NH-].[Cl][Pt+2][Cl] | 2.3% (inactive)
O=c1[nH]c(=O)n(C2CC(O)C(CO)O2)cc1OCC1CCCCC1 (stereo not given) | -33.9% (inactive)
CN(C)NC(=O)CC#N | -18.4% (inactive)
COC(=N)c1ncn(Cc2ccccc2)c1N | -21.6% (inactive)
COC(=O)C1=C(C(=O)OC)SC(=C2C3=C(SC(C(=O)OC)=C(C(=O)OC)S3)c3ccccc32)S1 | 31.1% (inactive)
Cc1ccc(-c2c(C#N)c(-c3ccc(Cl)cc3)c(C#N)c(=O)n2NS(=O)(=O)c2ccc(C)cc2)cc1 | 20.9% (inactive)
CC12CCCCC1C(C(C)(C)OC(=O)c1ccc([N+](=O)[O-])cc1)CC2 (stereo not given) | 15% (inactive)
Ic1ccccc1 | -0.9% (inactive)
O=C/C=C/c1ccc2c(c1)OC(CO)C(c1ccc(O)c(O)c1)O2 (stereo not given) | 9.15% (inactive)
Cc1c(Cl)ccc2c1NC(=O)C2(O)CC(=O)c1ccccc1 (stereo not given) | 10.1% (inactive)
CCOC(=O)/C(C#N)=C/Nc1ccncc1 | 2.95% (inactive)
COC(=O)C1CN=CN1CCc1ccccc1 (stereo not given) | -2.05% (inactive)
Cc1nc(C)c(N2CCN(S(N)(=O)=O)CC2)c(=O)[nH]1 | -70.3% (inactive)
NS(=O)(=O)c1cc(C(=O)O)c(O)c2ccccc12 | 9.85% (inactive)
COC(=O)c1cc(C)nc(Cl)c1C(=O)O | 1.55% (inactive)
COc1ccccc1CO | 0.85% (inactive)
COc1cc2c(c(Cl)c1O)C(=O)OC2 | -4.25% (inactive)

Structure (SMILES) | growth inhibition
COC(=O)[C@@]12C(=O)N[C@@H](Cc3ccccc3)[C@@H]1[C@H](C)C(C)=C[C@@H]2CO | -27.4% (inactive)
Cc1c(N=Nc2cccc(F)c2)c(-c2ccccc2)nn1C(=S)S | 20.2% (inactive)
CC(O)COc1ccc(C(C)(C)C)cc1 (stereo not given) | 3.25% (inactive)
CC(=O)CC(=O)N1CCCCCCC1 | -34% (inactive)
O=C(Nc1ccc(Cl)cc1)Oc1ccc(Br)cc1Br | 10.9% (inactive)
O=C(c1ccc(F)cc1)c1ccc2ccccc2c1 | 8.75% (inactive)
CCc1ccccc1NC(=O)Sc1cccc(C)c1 | -3% (inactive)
COc1ccc2[nH]c3c(C)c4c(c(C)c3c2c1)CN(C)CC4 | 3.7% (inactive)
CCOCCOCCOCOCCOCCOCC | 17.2% (inactive)
CC(=O)c1cccc(F)c1C(C)c1ccc2ccccc2c1 (stereo not given) | -3.85% (inactive)
NC1=Nc2ccccc2Sc2nncn21 | -18.2% (inactive)
Cc1c(C(=O)CC(=O)C(=O)NC2C3CC4CC(C3)CC2C4)[n+](=O)c2ccccc2n1[O-] (stereo not given) | -11.1% (inactive)
O[C@@H]1C=C(c2ccccc2)[C@H](c2ccccc2)C1 | -3% (inactive)
O=C(Cc1nc2ccccc2o1)C(=O)Nc1ccc(Cl)cc1Cl | 10.7% (inactive)
CCOC(=O)c1cnc(C)nc1Nc1ccccc1 | 5.75% (inactive)
N#Cc1nc(NC(=O)c2ccccc2C(=O)O)c(C#N)[nH]1 | 1.5% (inactive)
O=C(NCCS(=O)(=O)N1C(=O)C2CCCN2C(=O)[C@@H]1Cc1ccccc1)OCc1ccccc1 (stereo not given in full) | -4.35% (inactive)
O=[N+]([O-])c1ccc(N=Cc2ccccc2)cc1 | 1.95% (inactive)
NNC(=O)COc1ccc(Br)cc1Br | 33.2% (inactive)
Cc1cc2c(cc1C)NC(=O)CC(=O)N2 | -3.45% (inactive)

assay: NCI Yeast Anticancer Drug Screen. Data for the mec2-1 strain (AID 157); conditions: S. cerevisiae mec2-1 strain, at 50.0 µM, hits give high values
Procedure, shortened: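 Growth inhibition is read against vehicle-treated controls after compound exposure of the mec2-1 yeast strain, which is defective in DNA damage repair or cell cycle control.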

Structure (SMILES) | growth inhibition
CCCCCCCCCOc1ccc2ccccc2c1 | 16.1% (inactive)
CCCC(NC(=O)OCc1ccccc1)C(=O)NC(C(=O)O)C(C)CC (stereo not given) (Cbz-[Nva]-Ile-OH; configuration not given here) | 12.4% (inactive)
Cc1ccccc1N1C(=O)[N+]2(CCCCC2)N=C1[O-] | 2.2% (inactive)
CCC([NH-])(CC)C[NH-].[Cl][Pt+2][Cl] | 13.4% (inactive)
O=c1[nH]c(=O)n(C2CC(O)C(CO)O2)cc1OCC1CCCCC1 (stereo not given) | -4.8% (inactive)
CN(C)NC(=O)CC#N | -1.55% (inactive)
COC(=N)c1ncn(Cc2ccccc2)c1N | -28.6% (inactive)
COC(=O)C1=C(C(=O)OC)SC(=C2C3=C(SC(C(=O)OC)=C(C(=O)OC)S3)c3ccccc32)S1 | -2.15% (inactive)
Cc1ccc(-c2c(C#N)c(-c3ccc(Cl)cc3)c(C#N)c(=O)n2NS(=O)(=O)c2ccc(C)cc2)cc1 | 19.8% (inactive)
CC12CCCCC1C(C(C)(C)OC(=O)c1ccc([N+](=O)[O-])cc1)CC2 (stereo not given) | 8.2% (inactive)
Ic1ccccc1 | 7.25% (inactive)
O=C/C=C/c1ccc2c(c1)OC(CO)C(c1ccc(O)c(O)c1)O2 (stereo not given) | 2.2% (inactive)
Cc1c(Cl)ccc2c1NC(=O)C2(O)CC(=O)c1ccccc1 (stereo not given) | -3.95% (inactive)
CCOC(=O)/C(C#N)=C/Nc1ccncc1 | -12.4% (inactive)
COC(=O)C1CN=CN1CCc1ccccc1 (stereo not given) | -10.6% (inactive)
Cc1nc(C)c(N2CCN(S(N)(=O)=O)CC2)c(=O)[nH]1 | -26.9% (inactive)
NS(=O)(=O)c1cc(C(=O)O)c(O)c2ccccc12 | 3.3% (inactive)
COC(=O)c1cc(C)nc(Cl)c1C(=O)O | 4.95% (inactive)
COc1ccccc1CO | -13.8% (inactive)
COc1cc2c(c(Cl)c1O)C(=O)OC2 | -7.8% (inactive)

Structure (SMILES) | growth inhibition
COC(=O)[C@@]12C(=O)N[C@@H](Cc3ccccc3)[C@@H]1[C@H](C)C(C)=C[C@@H]2CO | -45.3% (inactive)
Cc1c(N=Nc2cccc(F)c2)c(-c2ccccc2)nn1C(=S)S | 5.25% (inactive)
CC(O)COc1ccc(C(C)(C)C)cc1 (stereo not given) | -4.2% (inactive)
CC(=O)CC(=O)N1CCCCCCC1 | -57.5% (inactive)
O=C(Nc1ccc(Cl)cc1)Oc1ccc(Br)cc1Br | -3.95% (inactive)
O=C(c1ccc(F)cc1)c1ccc2ccccc2c1 | -1.3% (inactive)
CCc1ccccc1NC(=O)Sc1cccc(C)c1 | 27% (inactive)
COc1ccc2[nH]c3c(C)c4c(c(C)c3c2c1)CN(C)CC4 | 4.95% (inactive)
CCOCCOCCOCOCCOCCOCC | -25.2% (inactive)
CC(=O)c1cccc(F)c1C(C)c1ccc2ccccc2c1 (stereo not given) | 0.6% (inactive)
NC1=Nc2ccccc2Sc2nncn21 | -43.9% (inactive)
Cc1c(C(=O)CC(=O)C(=O)NC2C3CC4CC(C3)CC2C4)[n+](=O)c2ccccc2n1[O-] (stereo not given) | 0.8% (inactive)
O[C@@H]1C=C(c2ccccc2)[C@H](c2ccccc2)C1 | 9.6% (inactive)
O=C(Cc1nc2ccccc2o1)C(=O)Nc1ccc(Cl)cc1Cl | -4.6% (inactive)
CCOC(=O)c1cnc(C)nc1Nc1ccccc1 | 11.4% (inactive)
N#Cc1nc(NC(=O)c2ccccc2C(=O)O)c(C#N)[nH]1 | 14.1% (inactive)
O=C(NCCS(=O)(=O)N1C(=O)C2CCCN2C(=O)[C@@H]1Cc1ccccc1)OCc1ccccc1 (stereo not given in full) | -0.55% (inactive)
O=[N+]([O-])c1ccc(N=Cc2ccccc2)cc1 | -30.6% (inactive)
NNC(=O)COc1ccc(Br)cc1Br | 4.25% (inactive)
Cc1cc2c(cc1C)NC(=O)CC(=O)N2 | -28.8% (inactive)
